# Values without a mark were called inactive. Results filed as inconclusive are left out. Where a call stands in place of a potency, no number is given. Calls of active or inactive are those of the source. Unless noted, calls follow the shape of the full dose curve.
# Legend:
# [1] = Nuclear factor erythroid 2-related factor 2/antioxidant responsive element (Nrf2/ARE) small molecule agonists: qHTS cell viability counter screen in human keratinocytes (AID 1919968; active = well fitted curve in the direction sought with a large enough effect in the repeat runs; an effect the other way counts as inactive or inconclusive; also: nearly all actives have a fitted effect of over 55% in size; also: potency is read from the fitted curve at half-maximal effect)
# How it was run: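 HaCaT ARE reporter line, 1,500 cells/well; 5 h settle, 37 C/5% CO2; cpd in DMSO pinned; 23 h exposure; CellTiter-Fluor, 1 h; fluorescence.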
# [2] = Nuclear factor erythroid 2-related factor 2/antioxidant responsive element (Nrf2/ARE) small molecule agonists: luciferase reporter gene qHTS assay in human keratinocytes (AID 1919969); also: nearly all actives have a fitted effect of over 35% in size
# [3] = biological target: Gonadotropin-releasing hormone receptor (Homo sapiens) (UniProt P30968); assay: Human gonadotropin-releasing hormone receptor (GnRHR) small molecule agonists, calcium flux assay in GnRHR-HEK293 cells (AID 1920063); also: nearly all actives have a fitted effect of over 35% in size
# How it was run: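 GnRHR-HEK293, 1500 cells/well, 18 h 37 C/5% CO2; Ca dye 1 h 37 C; cpd pinned (DMSO), agonist mode; kinetic FL 480/540, 3 min, 1 s reads; 15 conc, n=3.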
# [4] = biological target: KiSS-1 receptor (Homo sapiens) (UniProt Q969F8); assay: Human kisspeptin (KISS1R) small molecule agonists, calcium flux assay in KISS1R-HEK293 cells (AID 1920064; active = well fitted curve in the direction sought with a large enough effect in the repeat runs; an effect the other way counts as inactive or inconclusive)
# How it was run: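 Stable human KISS1R HEK293 line; 18 h plating, 37 C/5% CO2; calcium dye 1 h 37 C; compound pin transfer; kinetic fluorescence Ex/Em 480/540, 3 min.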
# [5] = G protein-coupled receptor (GPCR) small molecule agonists, calcium flux assay: HEK293 wild type cell line counter screen (AID 1920065)
# How it was run: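 Kinetic fluorescence at Ex/Em 480/540, recorded every second over 3 min, served as the read-out after compound addition. Each compound was tested at 15 concentrations in triplicate on cells pre-loaded with calcium dye for 1 h.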
# [6] = p53 small molecule agonists, cell-based qHTS assay with human liver microsomes (AID 1963577)
# How it was run: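 p53RE-bla cells, 4,000/well, compound added after 5 h, with human liver microsomes 0.5 mg/mL and NADPH 0.5 mg/mL final; 16 h at 37 C, then LiveBLAzer 2 h RT, fluorescence.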
# [7] = p53 small molecule agonists, cell-based qHTS assay with rat liver microsomes (AID 1963578)
# How it was run: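 p53RE-bla cells, 4,000/well, pre-incubated 5 h, then given compounds plus rat liver microsomes (0.5 mg/mL final) and NADPH (0.5 mg/mL final). Incubation 16 h at 37 C; beta-lactamase reporter read by LiveBLAzer fluorescence after 2 h at room temperature.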
# [8] = p53 small molecule agonists, cell-based qHTS assay with human liver microsomes: qHTS cell viability counter screen (AID 1963579); also: nearly all actives have a fitted effect of over 45% in size
# How it was run: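 p53RE-bla cells, 4,000/well, dosed 5 hours after plating, with human liver microsomes (0.5 mg/mL final) plus NADPH (0.5 mg/mL final), 16 hours at 37 C. Viability read as CellTiter-Glo luminescence after 30 min at room temperature.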
# [9] = p53 small molecule agonists, cell-based qHTS assay with rat liver microsomes: qHTS cell viability counter screen (AID 1963580); also: nearly all actives have a fitted effect of over 45% in size
# How it was run: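 p53RE-bla HCT-116 cells (4,000/well) rested 5 h at 37 C, then given Tox21 compounds in DMSO with rat liver microsomes (0.5 mg/mL final) plus NADPH (0.5 mg/mL final) for 16 h at 37 C. Viability read by CellTiter-Glo luminescence after 30 min at room temperature.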
# [10] = p53 small molecule agonists, cell-based qHTS assay: qHTS cell viability counter screen (AID 1963581); also: nearly all actives have a fitted effect of over 45% in size
# How it was run: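 HCT-116 p53RE-bla cells, 4,000/well, plated 5 h before compound pin transfer; 16 h at 37 C; bla substrate 2 h RT; then CellTiter-Glo, 30 min RT, luminescence.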
# [11] = cAMP Responsive Elements (CRE) small molecule agonists, cell-based qHTS assay (AID 1963590)
# How it was run: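 HEK 293T CRE-bla, 2,000 cells/well, 18 h preincubation 37 C/5% CO2; cpds (DMSO) pinned, 3 h; LiveBLAzer B/G FRET substrate, 2 h RT.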
# [12] = cAMP Responsive Elements (CRE) small molecule antagonists, cell-based qHTS assay (AID 1963591; active = well fitted inhibition curve with a large enough effect in the signal ratio in the repeat runs, not every such curve was filed as active; the % refers to the signal ratio)
# How it was run: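 Beta-lactamase reporter read by FRET substrate (LiveBLAzer B/G) after 2 h at room temperature. CRE-bla HEK293T cells had received compound plus 0.25 uM (final) NKH477 for 3 h at 37 °C.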
# [13] = biological target: D(2) dopamine receptor (Homo sapiens) (UniProt P14416); assay: Dopamine D2 receptor (DRD2) small molecule agonists, cell-based qHTS assay (AID 1963594); also: nearly all actives have a fitted effect of over 35% in size
# How it was run: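 HEK293 cells stably expressing DRD2 were cultured 24 h at 37 C, then given Ro20-1724 (0.1 mM final) and compounds for 10 min at room temperature. NKH477 (200nM) was then added for 30 min. cAMP was read by HTRF.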
# [14] = biological target: D(2) dopamine receptor (Homo sapiens) (UniProt P14416); assay: Dopamine D2 receptor (DRD2) small molecule antagonists, cell-based qHTS assay (AID 1963595; active = well fitted inhibition curve with a large enough effect in the signal ratio in the repeat runs, with a control signal flat; the % refers to the signal ratio)
# How it was run: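 Cells were plated and grown for 24 h at 37 °C. Ro20-1724 (0.1 mM final) went in first, then compound for 10 min. NKH477 (200 nM) with quinpirole (12 nM) followed for 30 min at RT, then HTRF detection reagents for 1 h.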
# [15] = p53 small molecule agonists, cell-based qHTS assay (AID 1963582; active = well fitted activation curve with a large enough effect in the signal ratio in the repeat runs, not every such curve was filed as active; the % refers to the signal ratio; also: potency is read from the fitted curve at half-maximal effect)
# How it was run: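 Reporter line: p53RE-bla. Pre-incubation 5 h, 37 C, 5% CO2; compound (DMSO, pin tool) 16 h, 37 C; B/G FRET substrate 2 h RT; fluorescence intensity read.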
# [16] = biological target: 5-hydroxytryptamine receptor 2A (Homo sapiens) (UniProt P28223); assay: 5-hydroxytryptamine receptor 2A (HTR2A) small molecule antagonists, cell-based qHTS assay (AID 1963586); also: nearly all actives have a fitted effect of over 45% in size; also: potency is read from the fitted curve at half-maximal effect
# How it was run: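 Antagonist-mode intracellular calcium assay: DOI (4 nM) added after 5 min compound pre-incubation at room temperature to dye-loaded HTR2A-CHO cells. Fluorescence followed for 3 min, sampled every second.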
# [17] = biological target: 5-hydroxytryptamine receptor 2A (Homo sapiens) (UniProt P28223); assay: 5-hydroxytryptamine receptor 2A (HTR2A) small molecule agonists, cell-based qHTS assay (AID 1963587); also: nearly all actives have a fitted effect of over 30% in size
# How it was run: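 HTR2A-CHO cells, plated 18 h at 37 C/5% CO2, dye-loaded 1 h at 37 C; compounds in DMSO added by pin tool (agonist mode). Intracellular calcium flux read as kinetic fluorescence on FDSS over 2 min at 1 s intervals.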
# [18] = biological target: Muscarinic acetylcholine receptor M1 (Homo sapiens) (UniProt P11229); assay: Cholinergic receptor muscarinic 1 (CHRM1) small molecule antagonists, cell-based qHTS assay (AID 1963588); also: nearly all actives have a fitted effect of over 40% in size
# How it was run: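 CHRM1-CHO calcium-flux assay, antagonist mode. Cells were seeded 18 h, dye-loaded 1 h at 37 C and given compound for 5 min at RT, then acetylcholine was added at 50nM. FDSS fluorescence was read 3 min; 15 concentrations, three runs.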
# [19] = biological target: Muscarinic acetylcholine receptor M1 (Homo sapiens) (UniProt P11229); assay: Cholinergic receptor muscarinic 1 (CHRM1) small molecule agonists, cell-based qHTS assay (AID 1963589); also: nearly all actives have a fitted effect of over 35% in size
# How it was run: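 Human M1 in stable CHO line; 18 h plating, 1 h dye load 37 C; cpd added (agonist mode); Ca2+ fluorescence kinetic read, 1 s intervals; 15 conc, 3 runs.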
# [20] = biological target: Beta-2 adrenergic receptor (Homo sapiens) (UniProt P07550); assay: Adrenergic beta2 receptor (ADRB2) small molecule antagonists, cell-based qHTS assay (AID 1963592); also: series mostly up to about 92 µM; nearly all actives have a fitted effect of over 50% in size
# How it was run: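 Cells (CHO, stable ADRB2 overexpression) incubated 18-20hr at 37C; compounds added from DMSO; agonist mix (1nM isoproterenol, 100uM IBMX, 25uM Ro-20-1724) added; 0.5hr RT; d2-cAMP and anti-cAMP-cryptate added; 1hr RT; 665/615 nm read.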
# KiSS-1 receptor (Homo sapiens), sequence (Q969F8 whole entry, looked up): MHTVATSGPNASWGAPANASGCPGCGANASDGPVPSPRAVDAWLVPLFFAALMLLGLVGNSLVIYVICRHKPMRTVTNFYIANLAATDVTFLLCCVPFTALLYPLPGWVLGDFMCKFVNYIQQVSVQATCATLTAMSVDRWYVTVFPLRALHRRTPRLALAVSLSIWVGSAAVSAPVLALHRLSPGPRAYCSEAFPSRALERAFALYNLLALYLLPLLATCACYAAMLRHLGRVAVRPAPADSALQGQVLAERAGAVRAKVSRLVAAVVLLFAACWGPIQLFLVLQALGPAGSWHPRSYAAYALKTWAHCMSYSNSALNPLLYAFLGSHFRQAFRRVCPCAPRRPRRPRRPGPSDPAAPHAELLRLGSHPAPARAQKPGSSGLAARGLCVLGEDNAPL
# D(2) dopamine receptor (Homo sapiens), sequence (P14416 whole entry, looked up): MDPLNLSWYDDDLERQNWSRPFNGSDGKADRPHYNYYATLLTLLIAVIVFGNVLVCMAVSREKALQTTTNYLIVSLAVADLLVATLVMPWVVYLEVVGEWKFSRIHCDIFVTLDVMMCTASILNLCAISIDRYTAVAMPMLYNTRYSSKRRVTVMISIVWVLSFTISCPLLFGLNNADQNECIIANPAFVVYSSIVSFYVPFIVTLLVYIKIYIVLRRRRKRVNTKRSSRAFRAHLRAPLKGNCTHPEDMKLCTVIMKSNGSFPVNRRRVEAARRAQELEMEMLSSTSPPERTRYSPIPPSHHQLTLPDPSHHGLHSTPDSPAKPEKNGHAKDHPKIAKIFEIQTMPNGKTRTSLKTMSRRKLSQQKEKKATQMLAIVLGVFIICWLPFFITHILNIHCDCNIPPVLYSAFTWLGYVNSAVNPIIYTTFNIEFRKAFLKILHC
# Beta-2 adrenergic receptor (Homo sapiens), sequence (P07550 whole entry, looked up): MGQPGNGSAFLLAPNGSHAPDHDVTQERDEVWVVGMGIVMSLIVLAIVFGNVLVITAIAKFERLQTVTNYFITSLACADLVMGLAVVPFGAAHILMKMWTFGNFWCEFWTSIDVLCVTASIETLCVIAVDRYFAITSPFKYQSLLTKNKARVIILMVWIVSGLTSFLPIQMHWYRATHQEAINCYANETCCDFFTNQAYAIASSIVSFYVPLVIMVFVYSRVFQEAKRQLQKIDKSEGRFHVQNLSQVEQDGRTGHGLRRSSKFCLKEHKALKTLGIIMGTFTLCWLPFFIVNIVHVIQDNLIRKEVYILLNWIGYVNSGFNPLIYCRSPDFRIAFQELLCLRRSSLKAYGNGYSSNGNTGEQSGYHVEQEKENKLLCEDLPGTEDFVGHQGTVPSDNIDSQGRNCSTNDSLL
# Muscarinic acetylcholine receptor M1 (Homo sapiens), sequence (P11229 whole entry, looked up): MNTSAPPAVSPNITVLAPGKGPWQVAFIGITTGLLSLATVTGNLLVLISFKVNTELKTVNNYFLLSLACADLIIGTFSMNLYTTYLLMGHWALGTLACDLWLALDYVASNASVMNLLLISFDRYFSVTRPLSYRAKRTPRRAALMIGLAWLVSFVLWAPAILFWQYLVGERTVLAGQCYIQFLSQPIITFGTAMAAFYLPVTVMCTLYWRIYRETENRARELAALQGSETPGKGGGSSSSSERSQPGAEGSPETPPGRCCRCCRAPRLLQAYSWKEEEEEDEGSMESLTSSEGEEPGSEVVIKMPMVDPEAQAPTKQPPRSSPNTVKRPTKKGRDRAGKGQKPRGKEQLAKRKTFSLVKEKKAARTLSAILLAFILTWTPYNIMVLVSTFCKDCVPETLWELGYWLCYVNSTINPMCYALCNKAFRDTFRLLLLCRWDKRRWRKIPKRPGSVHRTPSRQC
# 5-hydroxytryptamine receptor 2A (Homo sapiens), sequence (P28223 whole entry, looked up): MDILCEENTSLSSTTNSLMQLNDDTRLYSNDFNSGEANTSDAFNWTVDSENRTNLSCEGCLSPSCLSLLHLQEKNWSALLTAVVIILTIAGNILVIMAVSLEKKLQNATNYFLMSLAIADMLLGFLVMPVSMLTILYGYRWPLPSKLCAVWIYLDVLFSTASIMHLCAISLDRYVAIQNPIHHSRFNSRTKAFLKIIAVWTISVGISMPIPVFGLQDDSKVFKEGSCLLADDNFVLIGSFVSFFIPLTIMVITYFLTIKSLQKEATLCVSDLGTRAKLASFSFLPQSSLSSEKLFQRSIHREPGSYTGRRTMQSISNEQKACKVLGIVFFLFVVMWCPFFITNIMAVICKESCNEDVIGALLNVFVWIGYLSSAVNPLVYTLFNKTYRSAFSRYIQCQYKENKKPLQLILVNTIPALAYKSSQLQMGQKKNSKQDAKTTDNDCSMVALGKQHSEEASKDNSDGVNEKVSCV
# Gonadotropin-releasing hormone receptor (Homo sapiens), sequence (P30968 whole entry, looked up): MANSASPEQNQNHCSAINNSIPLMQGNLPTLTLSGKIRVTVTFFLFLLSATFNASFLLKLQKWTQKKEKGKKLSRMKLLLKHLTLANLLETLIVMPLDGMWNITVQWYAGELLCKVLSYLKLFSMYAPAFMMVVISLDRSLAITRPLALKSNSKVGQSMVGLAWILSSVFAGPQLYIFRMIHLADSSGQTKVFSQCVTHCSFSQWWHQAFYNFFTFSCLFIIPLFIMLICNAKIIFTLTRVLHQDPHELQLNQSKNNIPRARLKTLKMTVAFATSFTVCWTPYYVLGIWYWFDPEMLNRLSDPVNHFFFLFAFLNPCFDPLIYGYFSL
compound,measurement,setting,value
Clc1cc2c(cc1Cl)Oc1cc(Cl)c(Cl)cc1O2,"activity change, negative = cytotoxicity",[1],5.41% [at 0.349 µM]
same,"activity, positive = activation",[2],4.08% [at 0.349 µM]
same,activity change,[3],"1.13% [at 0.217 µM, hits give high values]"
same,activation,[4],-3.37% [at 0.29 µM]
same,activation,[5],0.634% [at 0.217 µM]
same,activation,[6],0.165% [at 0.249 µM]
same,activation,[7],-1.51% [at 0.249 µM]
same,"activity change, negative = cytotoxicity",[8],-6.87% [at 0.249 µM]
same,"activity change, negative = cytotoxicity",[9],0.149% [at 0.249 µM]
same,"activity change, negative = cytotoxicity",[10],1.19% [at 0.249 µM]
same,activation,[11],0.0128% [at 0.349 µM]
same,"activity change, negative = inhibition",[12],-0.651% [at 0.349 µM]
same,activation,[13],0.882% [at 0.349 µM]
same,"activity change, negative = inhibition",[14],-6.33% [at 0.348 µM]
Cc1cc(Cl)ccc1O[C@H](C)C(=O)O,Potency,[1],inactive
same,Potency,[2],inactive
same,Potency,[3],inactive
same,Potency,[4],inactive
same,Potency,[5],inactive
same,Potency,[6],inactive
same,Potency,[7],inactive
same,Potency,[8],inactive
same,Potency,[9],inactive
same,Potency,[15],inactive
same,Potency,[16],inactive
same,Potency,[17],inactive
same,Potency,[18],inactive
same,Potency,[19],inactive
same,Potency,[12],inactive
same,Potency,[20],inactive
same,Potency,[13],inactive
same,Potency,[14],inactive
COc1cc(C=O)cc2c1[C@H](COC(N)=O)[C@]1(OC(C)=O)ON2C[C@H]2[C@@H]1N2C(C)=O,Potency,[1],9.69 µM (active)
same,Potency,[2],inactive
same,Potency,[3],inactive
same,Potency,[4],inactive
same,Potency,[5],inactive
same,Potency,[6],inactive
same,Potency,[7],inactive
same,Potency,[8],inactive
same,Potency,[9],inactive
same,Potency,[15],3.63 µM (active)
same,Potency,[16],inactive
same,Potency,[18],inactive
same,Potency,[19],inactive
same,Potency,[11],inactive
same,Potency,[20],inactive
same,Potency,[13],inactive
same,Potency,[14],inactive
O=CNC(N1CCN(C(NC=O)C(Cl)(Cl)Cl)CC1)C(Cl)(Cl)Cl (stereo not drawn),Potency,[1],inactive
same,Potency,[2],inactive
same,Potency,[3],inactive
same,Potency,[4],inactive
same,Potency,[5],inactive
same,Potency,[6],inactive
same,Potency,[7],inactive
same,Potency,[8],inactive
same,Potency,[9],inactive
same,Potency,[15],inactive
same,Potency,[16],inactive
same,Potency,[19],inactive
same,Potency,[20],inactive
same,Potency,[13],inactive
CCc1ccc(C2CCNCC2)cc1,Potency,[1],inactive
same,Potency,[2],inactive
same,Potency,[3],inactive
same,Potency,[4],inactive
same,Potency,[5],inactive
same,Potency,[6],inactive
same,Potency,[7],inactive
same,Potency,[8],inactive
same,Potency,[9],inactive
same,Potency,[15],inactive
same,Potency,[16],18.3 µM (active)
same,Potency,[18],inactive
same,Potency,[19],inactive
same,Potency,[11],inactive
same,Potency,[12],inactive
same,Potency,[13],inactive
same,Potency,[14],inactive
Oc1ccc(Cc2ccc(O)cc2)cc1,Potency,[1],inactive
same,Potency,[2],inactive
same,Potency,[3],inactive
same,Potency,[4],inactive
same,Potency,[5],inactive
same,Potency,[6],inactive
same,Potency,[7],inactive
same,Potency,[8],inactive
same,Potency,[9],inactive
same,Potency,[15],inactive
same,Potency,[17],inactive
same,Potency,[18],inactive
same,Potency,[19],inactive
same,Potency,[11],inactive
same,Potency,[12],inactive
same,Potency,[20],inactive
same,Potency,[13],inactive
same,Potency,[14],inactive
CC(N)=S,Potency,[1],inactive
same,Potency,[2],inactive
same,Potency,[3],inactive
same,Potency,[4],inactive
same,Potency,[5],inactive
same,Potency,[6],inactive
same,Potency,[7],inactive
same,Potency,[8],inactive
same,Potency,[9],inactive
same,Potency,[10],inactive
same,Potency,[11],inactive
same,Potency,[12],inactive
same,Potency,[20],inactive
same,Potency,[13],inactive
same,Potency,[14],inactive

# — PubChem BioAssay (Tox21)
